Measured values from PubChem BioAssay.
The source made the active and inactive calls.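 The calls were made as follows, unless noted: active = NADPH fluorescence slope more negative than the mean of all samples by about 3 SD, 99.7% confidence; inactive = the rest.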 Where a SMILES comes first, the peptide text is derived from it.

Assays:
[1] = inhibitors of TNFa-induced NFkB p65 translocation, primary screen, imaging, HUVEC, MLSMR starter and 10KST1 sets (AID 438;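 active = inhibition above 20% together with a positive visual image hit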;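 also: compound added about 3h40 before a 20 min TNFalpha stimulation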;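 as to inhibition: signal is the nuclear over cytoplasmic p65 intensity ratio per well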); details: HUVEC TNFa-induced p65 nuclear translocation; cell count: measured here: nuclei count (cytotoxicity indicator), at 2.08 µM; inhibition: at 2 µM, stronger effect = higher value, 0% TNFa-plus-vehicle, 100% no-TNFa wells
[2] = reduction of polyQ htt aggregates in cells – imaging, exon1htt(103Q)mCFP cells, high-content imaging, primary screen (AID 483;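 active = visual image review flags a hit and inhibition of aggregation exceeds 20%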;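 also: compound exposure lasted 3 days before fixation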;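 as to nuclei count: percent of the per-plate median nuclei count of sample wells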); details: exon1htt(103Q)mCFP cell line, aggregate imaging, at 2 µM; inhibition of aggregation: stronger effect = higher value; nuclei count: measured here: cell count, toxicity
[3] = endothelial E-selectin expression blockers – imaging, HUVEC, immunofluorescence, MLSMR starter and 10KST1 sets, primary screen (AID 487;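 active = visually confirmed hit in the image check and inhibition above 20%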;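 as to inhibition: signal is fraction of cell area covered by stained E-selectin grains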;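 as to nuclei count: 100% = median nuclei count of all wells on the same plate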); details: HUVEC TNFalpha-induced E-selectin immunofluorescence imaging, at 2 µM; inhibition: stronger effect = higher value; nuclei count: measured here: cell number, toxicity
[4] = target: Voltage-gated potassium channel subunit beta-2 (Rattus norvegicus) (UniProt P62483); experiment: inhibitors of rat Kvbeta2 reductase activity – biochemical, NADPH fluorescence, primary screen (AID 622;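 active = fluorescence slope higher than the sample average by over 3 SD, cut at about -0.22 in these data, passing the limit was not always enough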;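 also: slope of raw intensity against log time taken from 70 to 1610 s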); details: recombinant KvBeta, 4-cyanobenzaldehyde reduction, at 10 µM, stronger effect = higher value
Voltage-gated potassium channel subunit beta-2 (Rattus norvegicus), sequence (P62483 whole entry, looked up): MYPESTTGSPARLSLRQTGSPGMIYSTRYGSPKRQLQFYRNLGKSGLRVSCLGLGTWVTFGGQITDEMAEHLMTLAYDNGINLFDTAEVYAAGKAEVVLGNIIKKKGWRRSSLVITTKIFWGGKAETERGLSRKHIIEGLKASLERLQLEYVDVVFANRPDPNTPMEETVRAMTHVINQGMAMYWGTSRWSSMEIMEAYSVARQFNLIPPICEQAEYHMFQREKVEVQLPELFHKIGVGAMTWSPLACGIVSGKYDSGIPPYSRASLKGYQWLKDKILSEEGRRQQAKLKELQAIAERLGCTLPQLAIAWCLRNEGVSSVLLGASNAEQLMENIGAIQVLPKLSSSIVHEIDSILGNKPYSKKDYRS

[5] = target: Voltage-gated potassium channel subunit beta-2 (Rattus norvegicus) (UniProt P62483); experiment: enhancers of rat Kvbeta2 NADPH turnover – biochemical, NADPH fluorescence, primary screen (AID 623); details: Recombinant KvBeta, NADPH fluorescence decrease slope, 10 min; at 10 µM; stronger effect = lower value;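 also: fluorescence intensity change per second fitted from 20 to 320 s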
[6] = target: Alpha-2C adrenergic receptor (Homo sapiens) (UniProt P18825); experiment: compounds altering alpha2C-coupled GIRK flux – cell-based, HEK293 alpha2C/GIRK1/2, thallium flux, primary screen (AID 624;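 active = fluorescence slope after compound addition differing from the mean of all screened samples at 99.7% confidence, in either direction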;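 also: slope of fluorescence ratio to pre-addition baseline per second over 15 to 24 s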); details: thallium flux BTC fluorescence, at 10 µM, actives lie on both sides
Alpha-2C adrenergic receptor (Homo sapiens), sequence (P18825 whole entry, looked up): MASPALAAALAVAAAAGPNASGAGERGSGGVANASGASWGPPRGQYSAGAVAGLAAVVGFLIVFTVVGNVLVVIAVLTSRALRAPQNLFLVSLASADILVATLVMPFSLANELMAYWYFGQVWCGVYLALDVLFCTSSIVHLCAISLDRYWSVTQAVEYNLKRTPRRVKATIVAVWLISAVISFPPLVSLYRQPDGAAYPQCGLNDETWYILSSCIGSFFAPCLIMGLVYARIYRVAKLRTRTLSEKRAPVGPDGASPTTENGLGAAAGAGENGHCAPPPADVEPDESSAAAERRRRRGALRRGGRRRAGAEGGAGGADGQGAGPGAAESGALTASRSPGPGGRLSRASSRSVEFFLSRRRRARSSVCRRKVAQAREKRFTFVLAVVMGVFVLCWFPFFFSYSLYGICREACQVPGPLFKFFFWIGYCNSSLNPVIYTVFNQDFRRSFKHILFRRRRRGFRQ

[7] = blockers of RIG-like receptor reporter activation – cell-based, Sendai virus stimulus, luciferase, 10K MLSCN set, TLR/RLR signaling modifier project, primary screen (AID 602276;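 active = inhibition at or above 50% at 10 µM; inactive = inhibition below 50%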;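 also: firefly luciferase from ISG56 promoter only with Renilla not read in this screen; 0% = Sendai virus plus DMSO and 100% = medium plus DMSO without virus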); details: HEK293 RL24 IRF3 luciferase reporter, at 10 µM, stronger effect = higher value
[8] = TLR3 IRF3 reporter activation blockers – cell-based, poly I:C stimulus, luciferase, 10K MLSCN set, primary screen (AID 602277;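 active = inhibition of the reporter signal at or above 50%; inactive = inhibition below 50%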); details: HEK293-TLR3 RL24 IRF3 luciferase reporter, at 10 µM, stronger effect = higher value

SMILES | cell count [1] | inhibition [1] | inhibition of aggregation [2] | nuclei count [2] [%] | inhibition [3] | nuclei count [3] [%] | fluorescence slope [4] | NADPH fluorescence slope [5] | slope [6] | inhibition [7] | inhibition [8]
O=C(Cn1nc(Cc2ccncc2)c2ccccc2c1=O)N1CCc2ccccc2C1 | 726 | -7.3% (inactive) | -6.8% (inactive) | 103 | -57.6% (inactive) | 122 | -0.527 (inactive) | -2.1e-05 (inactive) | 0.0064 (inactive) | -3.59% (inactive) | 15.5% (inactive)
Cc1csc(NC(=O)c2cccs2)n1 | 464 | 1% (inactive) | 30.4% (inactive) | 83.3 | -47.5% (inactive) | 99.5 | -0.506 (inactive) | -4.8e-05 (inactive) | 0.00677 (inactive) | -38.4% (inactive) | -103% (inactive)
Cc1ccc(Cn2c(CN3CCOCC3)nc3c2c(=O)n(C)c(=O)n3C)cc1 | 332 | 19.7% (inactive) | 16.7% (inactive) | 104 | -3.6% (inactive) | 104 | -0.48 (inactive) | -4.2e-05 (inactive) | 0.00599 (inactive) | 2.2% (inactive) | 26.6% (inactive)
CCCC(NC(=O)CNC(=O)C(C)(C)C)C(=O)O (stereo unspecified) (HELM PEPTIDE1{[CC(C)(C)C(=O)[*:2]].G.[CCCC(N[*:1])C(=O)O]}$$$$V2.0) | 678 | 0.5% (inactive) | 12.5% (inactive) | 104 | 63.7% (inactive) | 97.4 | -0.499 (inactive) | -1.3e-05 (inactive) | 0.00543 (inactive) | 14.8% (inactive) | 11.8% (inactive)
c1ccc2c(c1)sc1nnnn12 | 375 | -2.1% (inactive) | -24.6% (inactive) | 112 | -109% (inactive) | 115 | -0.555 (inactive) | -7.2e-05 (inactive) | 0.00357 (inactive) | 18% (inactive) | 27.2% (inactive)
COc1cccc(NC(=O)COC(=O)c2cccnc2)c1 | 354 | -1.6% (inactive) | -3.6% (inactive) | 105 | -15.5% (inactive) | 108 | -0.503 (inactive) | -6.6e-05 (inactive) | 0.0053 (inactive) | 20.2% (inactive) | 19.2% (inactive)
CCOc1ccc(OCCCCN(C)C)cc1 | 386 | 1.8% (inactive) | 5.3% (inactive) | 110 | -111% (inactive) | 104 | -0.299 (inactive) | -6.7e-06 (inactive) | 0.00564 (inactive) | 8.3% (inactive) | 27.7% (inactive)
O=C(CSc1nnc(-c2ccco2)n1-c1ccccc1)N1CCN(C(=O)c2ccco2)CC1 | 537 | -7.8% (inactive) | 27.8% (active) | 59.4 | 0.8% (inactive) | 116 | -0.474 (inactive) | -1.7e-05 (inactive) | 0.00672 (inactive) | 11.5% (inactive) | 31.2% (inactive)
CC(=O)Oc1ccc(-c2ccc(C(=O)O)cc2)cc1 | 385 | -6.5% (inactive) | 17.9% (inactive) | 99.6 | 35.1% (inactive) | 102 | -0.315 (inactive) | -7.2e-06 (inactive) | 0.00672 (inactive) | 4.99% (inactive) | 14.8% (inactive)
O=C(NCc1cccs1)c1cc2c(s1)CCCC2 | 377 | -16.3% (inactive) | 5.1% (inactive) | 89.1 | -21.4% (inactive) | 126 | -0.479 (inactive) | 6e-05 (inactive) | 0.0052 (inactive) | -44.6% (inactive) | -105% (inactive)
C=C(C)Cn1c(N2CCN(CC)CC2)nc2c1c(=O)[nH]c(=O)n2C | 441 | 14% (inactive) | -6.4% (inactive) | 81.9 | 12.3% (inactive) | 104 | -0.528 (inactive) | -1.8e-05 (inactive) | 0.00582 (inactive) | 2.55% (inactive) | 25.8% (inactive)
COc1ccc(CN(Cc2nc3ccccc3c(=O)[nH]2)C(=O)NC2CCCCC2)cc1 | 389 | -8.4% (inactive) | 4.6% (inactive) | 100 | -95.3% (inactive) | 84.3 | -0.359 (inactive) | -2.1e-05 (inactive) | 0.00294 (inactive) | 15.1% (inactive) | 29.3% (inactive)
CC(C)C(c1nnnn1CC1CCCO1)N1CCN(Cc2ccc3c(c2)OCO3)CC1 (stereo unspecified) | 357 | 4.8% (inactive) | -10.8% (inactive) | 113 | -55.1% (inactive) | 110 | -0.521 (inactive) | -5.8e-05 (inactive) | 0.00548 (inactive) | 9.72% (inactive) | 12.5% (inactive)
O=S(=O)(NCc1cn2ccsc2n1)c1ccc2c(c1)OCCO2 | 600 | 8.2% (inactive) | -3.9% (inactive) | 71 | 51.6% (inactive) | 72.2 | -0.502 (inactive) | -3.9e-05 (inactive) | 0.00564 (inactive) | 5.63% (inactive) | 11.2% (inactive)
C=CCn1c(CC#N)nnc1N1CCOCC1 | 481 | 0.7% (inactive) | -15% (inactive) | 116 | -92% (inactive) | 118 | -0.487 (inactive) | 2.7e-05 (inactive) | 0.00619 (inactive) | 6.66% (inactive) | 13.3% (inactive)
Cc1ccc(-n2ncc3c(=O)[nH]c(SCC(=O)N4CCN(c5ccccc5)CC4)nc32)cc1 | 229 | -8.5% (inactive) | 12.5% (inactive) | 93.6 | -22.6% (inactive) | 118 | -0.358 (inactive) | -1.3e-05 (inactive) | 0.00346 (inactive) | 9.1% (inactive) | 23.7% (inactive)
CCC(CC)n1[nH]c(=O)c2c(C)cc(C)nc21 | 368 | 0.2% (inactive) | 0.4% (inactive) | 106 | 13.4% (inactive) | 106 | -0.299 (inactive) | -6.9e-05 (inactive) | 0.00499 (inactive) | 6.59% (inactive) | 13.6% (inactive)
Cc1ccc(Cn2c(=N)c(C(=O)NCc3ccco3)cc3c(=O)n4ccccc4nc32)cc1 | 491 | 1.5% (inactive) | -19.4% (inactive) | 95.7 | -83% (inactive) | 106 | -0.279 (inactive) | -5.9e-05 (inactive) | 0.00216 (inactive) | -2.87% (inactive) | 10.3% (inactive)
COCCNC(=O)CN(C)S(=O)(=O)c1ccc(Br)cc1 | 465 | 2.1% (inactive) | -10.4% (inactive) | 106 | 24.8% (inactive) | 110 | -0.507 (inactive) | -3.7e-05 (inactive) | 0.00533 (inactive) | 11.2% (inactive) | 12.3% (inactive)
CC(C)Cn1c(CN(Cc2ccccc2)Cc2ccccc2)nc2c1c(=O)n(C)c(=O)n2C | 567 | -1% (inactive) | 1.4% (inactive) | 124 | -12.8% (inactive) | 117 | -0.518 (inactive) | -1.8e-05 (inactive) | 0.00724 (inactive) | 9.97% (inactive) | 12.9% (inactive)
c1ccc(N2CCN(Cc3ccnc4ccccc34)CC2)cc1 | 424 | 5.4% (inactive) | 10.4% (inactive) | 83.9 | 43.4% (inactive) | 102 | -0.477 (inactive) | -3.9e-05 (inactive) | 0.0043 (inactive) | -12.4% (inactive) | -22.2% (inactive)
COc1ccc(Cc2nc(-c3ccc(NC(=O)c4cccnc4)cc3)no2)cc1 | 609 | 9.6% (inactive) | 23.4% (inactive) | 121 | -45.6% (inactive) | 96.3 | -0.6 (inactive) | -5e-05 (inactive) | 0.0059 (inactive) | -8.06% (inactive) | -67.3% (inactive)
Cc1cccc(OCC(=O)N2CCN(C(=O)Cc3ccccc3)CC2)c1 | 264 | -5.5% (inactive) | 15.8% (inactive) | 85.9 | -34.1% (inactive) | 111 | -0.502 (inactive) | -4.5e-05 (inactive) | 0.00476 (inactive) | 5.28% (inactive) | 16.6% (inactive)
CCOCC(=O)Nc1nc2c(s1)C(=O)CC(C)(C)C2 | 921 | 0.6% (inactive) | -38% (inactive) | 144 | -70.4% (inactive) | 122 | -0.541 (inactive) | 2.2e-05 (inactive) | 0.00739 (inactive) | 12.5% (inactive) | 39% (inactive)
O=C(NCc1cccnc1)c1ccccn1 | 354 | -11% (inactive) | -7.8% (inactive) | 113 | -18.1% (inactive) | 108 | -0.466 (inactive) | -4.5e-06 (inactive) | 0.00661 (inactive) | 3.99% (inactive) | -3.56% (inactive)
CCCC(c1nnnn1Cc1ccc(OC)cc1)N1CCN(c2ccccc2OC)CC1 (stereo unspecified) | 257 | 12.3% (inactive) | -3.4% (inactive) | 101 | -14.7% (inactive) | 82.7 | -0.433 (inactive) | -0.000141 (inactive) | 0.00492 (inactive) | 10.6% (inactive) | 23.6% (inactive)
